# Experimental data taken from the supplement of paper PMC10849652.
# Targets with a hit are over-represented here; the source holds about 7,900 in all. About 0.6% of all pairs of compound and target were hits. A number with no mark means an inactive call.
# Tests used:
# Assay in all cases: log2 fold change, soluble protein after heating vs DMSO (PISA); higher = thermal stabilisation; K562 cells, 10 uM, 30 min; active = over 0.2 and 3.5 SD of the protein, either way, in both replicates (recomputed)
# bafetinib = compound: Cc1ccc(NC(=O)c2ccc(CN3CC[C@H](N(C)C)C3)c(C(F)(F)F)c2)cc1Nc1nccc(-c2cncnc2)n1 [bafetinib]
# Summary of the method: (§1)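 Soluble protein was quantified by TMTpro 16plex LC-MS/MS after channel sums were equalised. It was obtained as the supernatant after 21,000xg for 90 min from pooled aliquots of K562 cells (2×10^6 cells/mL, 10 μM compound, 30 min) heated for 3 min across 48°C-58°C and extracted in PBS with 0.5% NP-40 at 4°C. Thermal stability values are relative to control samples and come from duplicates. They are given as log2 fold changes.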
# [1] = compound: Cc1cccc(CC(=O)N2CCc3c2ccc(-c2cn(C)c4ncnc(N)c24)c3F)n1
# Summary of the method: as §1
# nilotinib = compound: Cc1cn(-c2cc(NC(=O)c3ccc(C)c(Nc4nccc(-c5cccnc5)n4)c3)cc(C(F)(F)F)c2)cn1 [nilotinib]
# Summary of the method: as §1
# [2] = compound: Cc1nc(Nc2n[nH]c3c2CN(C(=O)N[C@H](CN(C)C)c2ccccc2)C3(C)C)c2sccc2n1
# Summary of the method: as §1
# dasatinib = compound: Cc1nc(Nc2ncc(C(=O)Nc3c(C)cccc3Cl)s2)cc(N2CCN(CCO)CC2)n1 [dasatinib]
# Summary of the method: as §1
# [3] = compound: Cc1ncc(-c2ccnc(Nc3ccc(S(C)(=O)=O)cc3)n2)n1C(C)C
# Summary of the method: as §1
# [4] = compound: Cn1cc(-c2ccc3c(c2)CCN3C(=O)Cc2cccc(C(F)(F)F)c2)c2c(N)ncnc21
# Summary of the method: as §1
# [5] = compound: Cn1cc(-c2ccc3nnc(C(F)(F)c4ccc5ncccc5c4)n3n2)cn1
# Summary of the method: as §1
# tipifarnib = compound: Cn1cncc1[C@@](N)(c1ccc(Cl)cc1)c1ccc2c(c1)c(-c1cccc(Cl)c1)cc(=O)n2C [tipifarnib]
# Summary of the method: as §1
# mubritinib = compound: FC(F)(F)c1ccc(/C=C/c2nc(COc3ccc(CCCCn4ccnn4)cc3)co2)cc1 [mubritinib]
# Summary of the method: as §1
# Chain of UniProt P52732 (P52732 whole entry, looked up): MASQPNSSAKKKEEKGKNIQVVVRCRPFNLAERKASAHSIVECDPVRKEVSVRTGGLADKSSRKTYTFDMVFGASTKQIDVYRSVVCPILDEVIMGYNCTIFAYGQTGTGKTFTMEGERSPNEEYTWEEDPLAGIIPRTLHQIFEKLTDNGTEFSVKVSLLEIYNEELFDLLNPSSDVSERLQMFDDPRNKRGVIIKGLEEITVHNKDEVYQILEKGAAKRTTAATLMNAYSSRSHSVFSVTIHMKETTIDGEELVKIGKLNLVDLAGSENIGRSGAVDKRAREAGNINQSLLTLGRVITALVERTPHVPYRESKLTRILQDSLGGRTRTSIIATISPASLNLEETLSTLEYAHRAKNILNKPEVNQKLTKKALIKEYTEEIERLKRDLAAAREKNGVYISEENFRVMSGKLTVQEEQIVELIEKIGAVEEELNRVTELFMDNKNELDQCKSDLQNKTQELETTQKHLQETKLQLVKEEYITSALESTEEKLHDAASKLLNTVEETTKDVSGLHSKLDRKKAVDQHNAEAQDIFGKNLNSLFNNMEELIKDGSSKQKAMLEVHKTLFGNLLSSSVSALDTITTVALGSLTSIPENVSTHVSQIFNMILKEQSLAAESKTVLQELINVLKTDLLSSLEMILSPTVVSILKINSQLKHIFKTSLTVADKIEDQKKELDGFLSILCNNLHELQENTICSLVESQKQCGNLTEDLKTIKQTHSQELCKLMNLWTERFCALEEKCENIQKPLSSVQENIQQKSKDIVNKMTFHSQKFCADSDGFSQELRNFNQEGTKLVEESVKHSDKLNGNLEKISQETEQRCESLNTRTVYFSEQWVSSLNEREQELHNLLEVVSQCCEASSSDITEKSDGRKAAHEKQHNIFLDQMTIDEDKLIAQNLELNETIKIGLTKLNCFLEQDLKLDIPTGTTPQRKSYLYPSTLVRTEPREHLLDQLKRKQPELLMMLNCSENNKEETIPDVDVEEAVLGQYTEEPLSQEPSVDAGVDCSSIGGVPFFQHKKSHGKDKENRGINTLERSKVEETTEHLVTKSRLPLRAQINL
# Chain of UniProt P10620 (P10620 whole entry, looked up): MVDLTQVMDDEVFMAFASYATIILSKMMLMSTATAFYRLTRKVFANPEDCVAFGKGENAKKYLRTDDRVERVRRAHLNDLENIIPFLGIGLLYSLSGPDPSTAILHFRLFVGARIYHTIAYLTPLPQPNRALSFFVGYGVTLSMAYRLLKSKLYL
# Chain of UniProt Q08431 (Q08431 whole entry, looked up): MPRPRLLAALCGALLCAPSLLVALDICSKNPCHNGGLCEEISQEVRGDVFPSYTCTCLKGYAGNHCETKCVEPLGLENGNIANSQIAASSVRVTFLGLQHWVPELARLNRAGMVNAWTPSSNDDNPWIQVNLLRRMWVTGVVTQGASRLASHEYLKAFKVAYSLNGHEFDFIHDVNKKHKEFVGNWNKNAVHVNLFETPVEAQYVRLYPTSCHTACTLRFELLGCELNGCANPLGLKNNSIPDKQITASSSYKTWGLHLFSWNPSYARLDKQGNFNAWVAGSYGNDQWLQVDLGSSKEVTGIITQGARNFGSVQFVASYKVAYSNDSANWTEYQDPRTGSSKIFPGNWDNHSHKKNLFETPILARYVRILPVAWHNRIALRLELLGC
# Chain of UniProt P52294 (P52294 whole entry, looked up): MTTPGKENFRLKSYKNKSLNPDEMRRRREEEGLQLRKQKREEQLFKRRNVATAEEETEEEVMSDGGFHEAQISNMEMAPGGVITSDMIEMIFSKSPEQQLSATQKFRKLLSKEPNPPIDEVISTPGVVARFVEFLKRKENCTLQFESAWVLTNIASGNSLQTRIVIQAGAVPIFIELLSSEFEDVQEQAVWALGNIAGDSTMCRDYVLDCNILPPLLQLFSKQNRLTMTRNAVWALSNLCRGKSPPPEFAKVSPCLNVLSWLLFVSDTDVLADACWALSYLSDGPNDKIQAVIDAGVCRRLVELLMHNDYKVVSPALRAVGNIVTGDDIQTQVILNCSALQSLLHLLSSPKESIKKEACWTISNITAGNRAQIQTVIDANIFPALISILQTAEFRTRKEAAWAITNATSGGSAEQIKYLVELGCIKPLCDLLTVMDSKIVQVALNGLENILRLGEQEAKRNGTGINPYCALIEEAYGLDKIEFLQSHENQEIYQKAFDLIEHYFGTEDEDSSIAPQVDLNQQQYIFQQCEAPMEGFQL
# Chain of UniProt P11717 (P11717 whole entry, looked up): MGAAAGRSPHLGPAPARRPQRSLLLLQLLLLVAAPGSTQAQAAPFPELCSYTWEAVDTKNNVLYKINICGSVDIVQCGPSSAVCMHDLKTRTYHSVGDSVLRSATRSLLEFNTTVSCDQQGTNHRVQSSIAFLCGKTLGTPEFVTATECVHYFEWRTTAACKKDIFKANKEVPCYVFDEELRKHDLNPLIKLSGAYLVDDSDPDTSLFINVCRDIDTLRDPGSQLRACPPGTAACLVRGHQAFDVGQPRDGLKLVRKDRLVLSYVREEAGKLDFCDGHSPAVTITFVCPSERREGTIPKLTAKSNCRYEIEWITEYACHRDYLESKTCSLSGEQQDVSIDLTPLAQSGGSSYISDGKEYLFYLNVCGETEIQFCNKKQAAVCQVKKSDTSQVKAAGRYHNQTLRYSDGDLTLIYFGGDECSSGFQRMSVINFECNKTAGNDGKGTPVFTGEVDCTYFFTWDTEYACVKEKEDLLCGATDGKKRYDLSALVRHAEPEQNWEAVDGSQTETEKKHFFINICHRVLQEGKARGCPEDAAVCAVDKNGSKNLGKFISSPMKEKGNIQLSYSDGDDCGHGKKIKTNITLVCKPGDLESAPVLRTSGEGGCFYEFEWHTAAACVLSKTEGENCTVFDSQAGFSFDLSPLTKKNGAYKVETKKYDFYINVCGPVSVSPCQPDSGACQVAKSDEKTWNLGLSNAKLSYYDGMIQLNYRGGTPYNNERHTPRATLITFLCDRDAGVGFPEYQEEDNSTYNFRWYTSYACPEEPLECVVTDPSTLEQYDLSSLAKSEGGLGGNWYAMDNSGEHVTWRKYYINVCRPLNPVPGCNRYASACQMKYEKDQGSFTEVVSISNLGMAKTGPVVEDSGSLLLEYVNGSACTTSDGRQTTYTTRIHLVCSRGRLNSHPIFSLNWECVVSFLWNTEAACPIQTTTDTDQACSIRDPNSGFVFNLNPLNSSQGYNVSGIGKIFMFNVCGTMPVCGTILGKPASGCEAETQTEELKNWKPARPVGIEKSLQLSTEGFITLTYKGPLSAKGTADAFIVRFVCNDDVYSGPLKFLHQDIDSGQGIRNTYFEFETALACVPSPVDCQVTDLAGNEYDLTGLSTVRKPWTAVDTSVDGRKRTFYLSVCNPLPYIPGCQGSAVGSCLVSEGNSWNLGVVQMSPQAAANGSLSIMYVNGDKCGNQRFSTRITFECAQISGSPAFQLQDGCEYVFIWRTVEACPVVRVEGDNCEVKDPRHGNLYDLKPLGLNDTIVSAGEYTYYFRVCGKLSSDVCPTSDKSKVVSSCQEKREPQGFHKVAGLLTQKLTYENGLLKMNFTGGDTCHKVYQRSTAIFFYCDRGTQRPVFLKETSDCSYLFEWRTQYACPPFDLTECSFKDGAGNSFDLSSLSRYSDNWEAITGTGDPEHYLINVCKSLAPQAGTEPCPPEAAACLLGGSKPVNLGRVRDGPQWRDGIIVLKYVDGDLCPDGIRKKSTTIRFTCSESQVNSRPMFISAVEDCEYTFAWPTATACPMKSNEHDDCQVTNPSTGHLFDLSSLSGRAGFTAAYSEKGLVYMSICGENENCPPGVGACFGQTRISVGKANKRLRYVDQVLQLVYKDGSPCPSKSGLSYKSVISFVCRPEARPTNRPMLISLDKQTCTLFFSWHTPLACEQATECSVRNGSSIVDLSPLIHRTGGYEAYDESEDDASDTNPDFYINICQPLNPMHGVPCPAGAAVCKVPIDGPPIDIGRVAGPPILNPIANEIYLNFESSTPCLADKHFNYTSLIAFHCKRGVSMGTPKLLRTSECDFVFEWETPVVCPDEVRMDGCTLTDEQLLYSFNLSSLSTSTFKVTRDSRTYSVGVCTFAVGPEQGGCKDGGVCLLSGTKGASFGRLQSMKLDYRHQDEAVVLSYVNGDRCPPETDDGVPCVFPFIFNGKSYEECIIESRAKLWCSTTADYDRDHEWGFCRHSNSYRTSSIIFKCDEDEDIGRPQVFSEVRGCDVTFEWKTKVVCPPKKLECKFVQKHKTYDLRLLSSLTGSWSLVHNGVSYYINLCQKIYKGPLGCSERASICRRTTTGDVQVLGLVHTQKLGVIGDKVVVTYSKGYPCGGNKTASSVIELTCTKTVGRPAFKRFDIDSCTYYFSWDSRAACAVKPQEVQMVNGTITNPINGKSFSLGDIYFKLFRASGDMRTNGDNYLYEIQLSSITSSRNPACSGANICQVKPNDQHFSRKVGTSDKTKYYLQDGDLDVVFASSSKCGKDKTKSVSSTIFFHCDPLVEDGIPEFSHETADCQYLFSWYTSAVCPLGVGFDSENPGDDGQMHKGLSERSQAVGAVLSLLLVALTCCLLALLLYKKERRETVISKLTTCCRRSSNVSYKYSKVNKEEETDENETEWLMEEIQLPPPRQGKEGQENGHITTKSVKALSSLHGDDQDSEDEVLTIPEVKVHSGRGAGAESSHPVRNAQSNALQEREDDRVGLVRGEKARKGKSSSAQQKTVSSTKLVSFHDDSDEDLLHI
# Chain of UniProt Q8NC54 (Q8NC54 whole entry, looked up): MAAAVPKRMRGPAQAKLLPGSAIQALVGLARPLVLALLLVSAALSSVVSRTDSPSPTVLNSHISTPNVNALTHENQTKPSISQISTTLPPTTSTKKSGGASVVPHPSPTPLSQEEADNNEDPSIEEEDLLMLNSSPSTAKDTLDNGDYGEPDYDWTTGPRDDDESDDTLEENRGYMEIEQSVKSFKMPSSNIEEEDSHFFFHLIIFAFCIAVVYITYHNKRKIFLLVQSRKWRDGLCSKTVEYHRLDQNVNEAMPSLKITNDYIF
Target,log2 fold change (bafetinib),log2 fold change [1],log2 fold change (nilotinib),log2 fold change [2],log2 fold change (dasatinib),log2 fold change [3],log2 fold change [4],log2 fold change [5],log2 fold change (tipifarnib),log2 fold change (mubritinib)
ILK (UniProt Q13418),-0.038,-0.012,0.122,-0.024,-0.07,-0.002,0.027,0.005,-0.023,0.048
IPO7 (UniProt O95373),-0.018,0.035,-0.058,-0.044,-0.074,-0.091,-0.018,0.008,-0.126,0.079
MAGEA8 (UniProt P43361),0.022,-0.265,-0.372 (active),-0.207,0.019,0.016,0.008,-0.003,-0.01,–
KIF13A (UniProt Q9H1H9),-0.033,-0.095,0.012,-0.01,-0.044,0.008,0.029,-0.032,-0.014,0.024
MAP4K4 isoform 3 (UniProt O95819),-0.068,0.029,-0.038,-0.094,-0.162,-0.09,-0.024,0.038,-0.027,0.021
LTN1 isoform 3 (UniProt O94822),-0.036,0.039,-0.079,-0.031,-0.122,-0.052,-0.09,-0.042,-0.151,-0.009
LMNB2 (UniProt Q03252),-0.067,-0.078,0.022,-0.077,0.101,-0.158,0.015,-0.007,0.166,-0.043
KPNA1 (UniProt P52294),0,-0.02,-0.103,-0.074,0.003,0.047,-0.089,-0.008,-0.088,-0.06
KDM3B (UniProt Q7LBC6),-0.005,0.038,-0.009,-0.098,-0.136,0.042,-0.032,0.006,0.018,0.002
MAPK14 (UniProt Q16539),1.65 (active),-0.092,1.68 (active),0.123,1.05 (active),0.071,0.107,0.014,-0.102,0
KIF11 (UniProt P52732),0.043,0.044,-0.057,-0.031,-0.075,0.088,-0.06,-0.002,-0.078,-0.025
IGFBP4 (UniProt P22692),-0.126,-0.173,0.077,-0.06,0.14,-0.007,0.116,-0.102,0.033,-0.15
LMNA (UniProt P02545),-0.011,-0.025,0.065,-0.116,0.097,-0.179,-0.04,-0.043,0.064,-0.069
KDM5D isoform 3 (UniProt Q9BY66),0.208,-0.049,0.089,-0.054,-0.289,-0.047,-0.026,0.058,-0.044,0.203
LBR (UniProt Q14739),0.113,0.101,-0.201,-0.007,-0.017,-0.018,0.041,0.012,-0.141,0.026
ITPRIP (UniProt Q8IWB1),-0.126,-0.016,-0.109,0.035,-0.041,-0.08,0.073,0.012,-0.007,0.061
ME2 (UniProt P23368),-0.012,-0.087,0.138,0.029,-0.052,-0.015,-0.076,0.001,0.107,-0.074
IGF2R (UniProt P11717),-0.338 (active),0.021,-0.02,-0.087,-0.023,0.021,0,0.023,0.045,0.003
MGST1 (UniProt P10620),-0.001,-0.053,-0.006,0.078,0.084,-0.039,-0.013,0.014,0.131,-0.005
LIMA1 isoform 4 (UniProt Q9UHB6),-0.115,0.019,-0.136,-0.112,0.179,0.052,-0.154,-0.071,0.088,0.019
KCT2 (UniProt Q8NC54),-0.114,0.045,-0.01,-0.023,0.045,0.021,0.01,0.073,0.125,0.052
MAPKAPK2 (UniProt P49137),0.125,0.017,0.145,0.045,-0.086,-0.011,-0.014,-0.022,-0.022,-0.009
IMMT isoform 2 (UniProt Q16891),-0.081,0.11,-0.007,-0.002,0.144,-0.022,-0.037,0.037,0.065,0.066
LARP7 isoform 3 (UniProt Q4G0J3),-0.045,0.041,0.01,-0.298 (active),-0.063,-0.249,0.021,0.029,0.021,-0.05
LONP2 (UniProt Q86WA8),-0.037,-0.054,0.26,-0.187,0.024,-0.065,0.055,-0.131,0.012,0.063
IWS1 (UniProt Q96ST2),0.018,-0.022,-0.024,0.092,-0.054,0.311 (active),-0.013,0.022,-0.021,0.035
MFGE8 (UniProt Q08431),0.024,0.002,0.168,0.008,0.049,-0.039,-0.057,-0.029,0.033,-0.096
MED16 (UniProt Q9Y2X0),0.018,-0.009,-0.014,-0.092,0.141,-0.287,-0.144,0.009,-0.029,0.024
LIMD1 (UniProt Q9UGP4),-0.143,0.017,0.023,-0.085,0.001,-0.008,0.021,-0.015,-0.071,0.012
KSR1 (UniProt Q8IVT5),0.035,-0.052,-0.052,-0.303,-0.228,-0.021,0.003,-0.129,-0.086,-0.233
